Over roughly 25,000 sequences, “ln(normalized median fluorescence intensity)” has its median near 9.3; the highest 2% begin near 10. What follows is part of a selection rich in the highest values, with near analogues and random picks from the rest.

The experiment deals with PF3D7_0420300 AP2 domain 1 (GST-tagged). Nature of the experiment: gcPBM binding intensity (ln(normalized median fluorescence intensity)); higher = stronger DNA binding. An outline of the steps:
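GST-tagged P. falciparum DNA-binding domains, expressed in E. coli (about 25 μg on average), were applied for 1 h to an Agilent 4 × 180k array of primer-extended double-stranded 36-bp intergenic genomic probes plus negative controls. The binding buffer was 1× PBS with 1% milk, 0.2 mg/ml BSA, 0.5% salmon testes DNA and 0.03% Triton X-100. Bound protein was detected with Alexa488 anti-GST antibody and scanned at 488 nm. Binding intensity is the highest Masliner-normalised natural-log median intensity across replicate spots of either probe orientation.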
Regarding “CTTGTCATTGGGCACACACACATGTATAGGTTATTA [CACACA_site3058]”, the “gcPBM binding intensity (ln)” value was 9.7. With “AAATTATAAATACCTACACACTTATCAAAATAAATT [CACACA_site5280]” the figure was 9.56; with “AAAAAAAAAAAAAATACACACATATATATATATATA [CACACA_site85]”, 9.45; with “ATATAATATATATATAAACACACAAAAAAAATTATA [CACACA_site8434]”, 9.63. To “AAAAAAAAAAAAAGTACACACATACAGATAAATATA [CACACA_site5067]” belongs 9.66; to “ATAACATATATATATACACACACATATATATATGAA [CACACA_site7983]”, 9.79; to “TTATGTTCATTATATGCACACATATATATAAATGTA [CACACA_site8947]”, 9.24. With “TATATACATAGACACCCACACACAAAAAAAAAAAAA [CACACA_site8186]” the figure was 9.75. Regarding “TATATACATATATACACACACATATATATATATATA [CACACA_site2805]”, the “gcPBM binding intensity (ln)” value is 9.6.

Turning to “TATAATATATATGTAACACACAAAAGTTATATACTT [CACACA_site2868]”, the “gcPBM binding intensity (ln)” value was determined as 9.37. With “AAAGAAAAAAAAAACACACACACACCCATTCAATAT [CACACA_site38]” the figure was 10.2; with “ATAGTATACAGACACACACACACACCGATATATATA [CACACA_site8511]”, 10.3. With “GTGCATATCTGATATACACACAATAAAATAGTATGT [CACACA_site7203]” the figure was 9.33; with “GTAAGAAACAGACACACACACATATAAATATAAATA [CACACA_site6515]”, 10.1; with “TATACTCATGGACACACACACATACACAGACATACA [CACACA_site5024]”, 9.92. As to “AAAAAAAAAAAACACACACACACACCCATACATACA [CACACA_site707]”, the “gcPBM binding intensity (ln)” value was determined as 10.2.

Take “TATAAATAAATAGATACACACATATTTATAAATACA [CACACA_site6219]”: the “gcPBM binding intensity (ln)” value is 9.56. To “TGTATCCACATATGTACACACATATATCTGTATATG [CACACA_site5668]” belongs 9.51. Regarding “ATTGGACTATAAATAGGTACACATATATATATATAT [XGTACX_site7562]”, the “gcPBM binding intensity (ln)” value was determined as 9.59. To “TTTTTGCAAAAAGAAATAATTTTATTTTAGTTCGGA [CACACA_negctrl_site1718]” belongs 8.78; to “ACCACCATATAACATACATGCATCTTTTTTCCCTTC [TGCATGCA_site583]”, 9.79. To “TATGAAATATTTATACACAGAACTTCATAATTTTCA [TGCATGCA_negctrl_site509]” belongs 9.04. With “ATTGTGCTCATCAGCACACACAACATCATGTAATAA [CACACA_site1863]” the figure was 9.47.
